# Data published in PubChem BioAssay.
# Activity calls are given as the source filed them. Unless noted, no rule for the calls is given here.
# Tests used:
# [1] = anti-His antibody binders, primary screen, artefact control for SMM control protein annotation, biochemical, small-molecule microarray, 635 nm fluorescence (AID 1128); conditions: anti-His Alexa647 antibody binding, higher = more signal;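 also: score merges feature fluorescence with signal-to-noise for each printed compound spot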
# [2] = tested on: Human papillomavirus type 1a E7 protein (residues 1-88); test: HPV1a E7 small-molecule binders, primary screen, biochemical, small-molecule microarray, residues 1-88, 635 nm (AID 1129); conditions: small-molecule microarray binding, fluorescence 635 nm; higher = more signal
# [3] = biological target: Focal adhesion kinase 1 (Homo sapiens) (UniProt Q05397); test: small-molecule microarray binders of FAK, primary screen, biochemical, 635/667 nm fluorescence, BSA, DTT (AID 1130); conditions: PTK2 binding, 635 nm fluorescence, higher = more signal;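 also: composite of spot emission at 667 nm and signal to noise over triplicate slides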
# [4] = tested on: Fibrinogen (Alexa647-labelled); test: fibrinogen binders on compound microarrays, profiling panel, artefact control for SMM control-protein annotation, biochemical, small-molecule microarray, 635/667 nm fluorescence (AID 1131); conditions: fibrinogen-A647 binding fluorescence, higher = more signal;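 also: z-score merges 667 nm fluorescence with per-spot signal-to-noise over triplicate slides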
# [5] = biological target: Follistatin (Homo sapiens) (UniProt P19883); test: follistatin binders on small-molecule microarrays, primary screen, biochemical, small-molecule microarray, 635/667 nm fluorescence (AID 1132); conditions: FST binding, 635 nm fluorescence, higher = more signal
# [6] = biological target: Fibroblast growth factor 2 (Homo sapiens) (UniProt P09038); test: FGF2 binders on small-molecule microarrays, primary screen, biochemical, small-molecule microarray, 635/667 nm fluorescence (AID 1133); conditions: small-molecule microarray binding, FGF2, fluorescence 635/667; higher = more signal
# [7] = mitochondrial membrane potential change in A549 cells, profiling panel, cell-based, JC-1 fluorescence, basal, 24 h, 100 nL (AID 1138); conditions: higher = more signal;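 also: A549 lung adenocarcinoma cells under basal conditions with no added stimulus; test concentration not given here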
# Lefty1 = Lefty1 binders on small-molecule microarrays, primary screen, biochemical, small-molecule microarray, 635/667 nm fluorescence (AID 1139); conditions: small-molecule microarray binding, fluorescence 635/667; higher = more signal
# [8] = tested on: wheat germ agglutinin (Triticum aestivum), Alexa647-labelled; test: wheat germ agglutinin binders on compound microarrays, profiling panel, artefact control for SMM control-protein annotation, biochemical, small-molecule microarray, 635/667 nm fluorescence (AID 1140); conditions: WGA-A647 binding, 635 nm fluorescence, higher = more signal;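 also: score merges 667 nm feature emission with signal to noise over triplicate slides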
# [9] = biological target: Luciferin 4-monooxygenase (Photinus pyralis) (UniProt P08659); test: firefly luciferase enzyme inhibitors, primary screen, biochemical, luminescence, purified enzyme, 2006 set (AID 1141); conditions: SteadyGlo luminescence, 30 min, higher = more signal, called active from +8 up or from −8 down;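 also: cell-free assay with purified firefly luciferase at 100 ng per well in PBS; test concentration not given here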
# [10] = tested on: Wnt5a (protein binding on small-molecule microarray); test: Wnt5a binders on small-molecule microarray, primary screen, biophysical, 635/667 nm fluorescence (AID 1142); conditions: 635 nm fluorescence, higher = more signal;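 also: fluorescence read at 667 nm with signal to noise per printed feature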
# [11] = cell viability in Huh7 cells, primary screen, cytotoxicity control for HCV replication inhibitor project, CellTiter-Glo luminescence, basal, 48 h (AID 1143); conditions: Huh7 HCV replicon, higher = more signal, called active from +8 up or from −8 down;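 also: Huh7 hepatoma cells carrying a hepatitis C replication reporter with no stimulus; test concentration not given here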
# [12] = P. aeruginosa biofilm formation inhibitors, primary screen, PAO1 strain, BacTiter-Glo luminescence, LB-PBS (AID 1144); conditions: 12 h, higher = more signal
# [13] = CREB reporter modulators without forskolin, primary screen, cell-based, PC12, CRE-LacZ reporter, unstimulated (AID 1145); conditions: no forskolin, luminescence, 4.5 h, higher = more signal, called active from +8 up or from −8 down
# [14] = CREB reporter modulators under forskolin, primary screen, cell-based, PC12, CRE-LacZ reporter, forskolin-stimulated (AID 1146); conditions: luminescence, 4.5 h, higher = more signal, called active from +8 up or from −8 down;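 also: PC12 cells with 6xCRE LacZ reporter stimulated by forskolin 10 µM; beta-galactosidase reporter signal reflecting CREB driven transcription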
# [15] = biological target: Streptavidin (Streptomyces avidinii) (UniProt P22629); test: streptavidin binders on small-molecule microarray, primary screen, artefact control for SMM compound annotation, biophysical, 635/667 nm fluorescence (AID 1147); conditions: streptavidin binding, higher = more signal;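 also: signal reflects streptavidin binding to arrayed compounds as a control protein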
# [16] = small-molecule binders of probe aInhba, primary screen, biochemical, small-molecule microarray, 635/667 nm fluorescence (AID 1148); conditions: higher = more signal;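 also: score merges 667nm spot fluorescence with signal-to-noise for antibody binding to printed compounds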
# Torsin-1A (Homo sapiens) [17] = biological target: Torsin-1A (Homo sapiens) (UniProt O14656); test: torsin A binders from cell lysate, primary screen, small-molecule microarray, wild-type, 635/667 nm (AID 1149); conditions: COS7 hTOR1A-WT lysate, 635 nm fluorescence, higher = more signal
# Torsin-1A (Homo sapiens) [18] = biological target: Torsin-1A (Homo sapiens) (UniProt O14656); test: small-molecule binders of mutant TOR1A in lysate, primary screen, cell lysate, small-molecule microarray, COS7 lysate, 635/667 nm fluorescence (AID 1150); conditions: COS7 hTOR1A mutant lysate, 635 nm fluorescence, higher = more signal;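 also: score pools 667 nm emission and signal to noise measuring lysate protein binding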
# [19] = tested on: Sonic hedgehog protein (Shh); test: small-molecule binders of Shh protein, primary screen, biochemical, small-molecule microarray, 635/667 nm fluorescence (AID 1151); conditions: small-molecule microarray binding, 635 nm fluorescence; higher = more signal;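 also: Shh protein binding to compounds spotted on small-molecule microarray slides; score combines spot fluorescence intensity with signal-to-noise across triplicate slides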
# Luciferin 4-monooxygenase (Photinus pyralis), sequence (P08659 whole entry, looked up): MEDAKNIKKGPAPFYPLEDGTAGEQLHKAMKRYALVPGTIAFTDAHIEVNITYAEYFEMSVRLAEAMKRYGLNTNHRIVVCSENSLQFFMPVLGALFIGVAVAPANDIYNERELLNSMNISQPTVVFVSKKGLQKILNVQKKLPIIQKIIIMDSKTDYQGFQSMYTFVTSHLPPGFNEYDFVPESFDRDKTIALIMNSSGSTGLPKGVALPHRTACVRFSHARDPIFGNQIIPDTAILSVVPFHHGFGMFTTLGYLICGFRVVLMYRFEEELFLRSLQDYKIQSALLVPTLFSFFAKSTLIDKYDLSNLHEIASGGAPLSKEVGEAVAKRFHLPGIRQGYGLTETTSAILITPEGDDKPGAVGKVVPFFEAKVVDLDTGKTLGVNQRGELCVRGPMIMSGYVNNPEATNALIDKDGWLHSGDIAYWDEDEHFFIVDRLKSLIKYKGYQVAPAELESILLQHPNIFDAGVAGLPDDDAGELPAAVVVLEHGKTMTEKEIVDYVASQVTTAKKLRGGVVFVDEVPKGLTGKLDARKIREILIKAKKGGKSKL
# Follistatin (Homo sapiens), sequence (P19883 whole entry, looked up): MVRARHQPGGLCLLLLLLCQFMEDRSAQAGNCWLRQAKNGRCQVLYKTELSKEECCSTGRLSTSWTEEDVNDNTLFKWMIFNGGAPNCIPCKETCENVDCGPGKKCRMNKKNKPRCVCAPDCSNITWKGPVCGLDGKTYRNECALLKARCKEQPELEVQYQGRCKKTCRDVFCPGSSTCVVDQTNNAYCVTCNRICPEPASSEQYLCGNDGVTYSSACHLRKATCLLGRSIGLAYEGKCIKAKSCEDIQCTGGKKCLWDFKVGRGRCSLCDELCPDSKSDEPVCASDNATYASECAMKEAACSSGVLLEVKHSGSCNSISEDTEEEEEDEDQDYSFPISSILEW
# Focal adhesion kinase 1 (Homo sapiens), sequence (Q05397 whole entry, looked up): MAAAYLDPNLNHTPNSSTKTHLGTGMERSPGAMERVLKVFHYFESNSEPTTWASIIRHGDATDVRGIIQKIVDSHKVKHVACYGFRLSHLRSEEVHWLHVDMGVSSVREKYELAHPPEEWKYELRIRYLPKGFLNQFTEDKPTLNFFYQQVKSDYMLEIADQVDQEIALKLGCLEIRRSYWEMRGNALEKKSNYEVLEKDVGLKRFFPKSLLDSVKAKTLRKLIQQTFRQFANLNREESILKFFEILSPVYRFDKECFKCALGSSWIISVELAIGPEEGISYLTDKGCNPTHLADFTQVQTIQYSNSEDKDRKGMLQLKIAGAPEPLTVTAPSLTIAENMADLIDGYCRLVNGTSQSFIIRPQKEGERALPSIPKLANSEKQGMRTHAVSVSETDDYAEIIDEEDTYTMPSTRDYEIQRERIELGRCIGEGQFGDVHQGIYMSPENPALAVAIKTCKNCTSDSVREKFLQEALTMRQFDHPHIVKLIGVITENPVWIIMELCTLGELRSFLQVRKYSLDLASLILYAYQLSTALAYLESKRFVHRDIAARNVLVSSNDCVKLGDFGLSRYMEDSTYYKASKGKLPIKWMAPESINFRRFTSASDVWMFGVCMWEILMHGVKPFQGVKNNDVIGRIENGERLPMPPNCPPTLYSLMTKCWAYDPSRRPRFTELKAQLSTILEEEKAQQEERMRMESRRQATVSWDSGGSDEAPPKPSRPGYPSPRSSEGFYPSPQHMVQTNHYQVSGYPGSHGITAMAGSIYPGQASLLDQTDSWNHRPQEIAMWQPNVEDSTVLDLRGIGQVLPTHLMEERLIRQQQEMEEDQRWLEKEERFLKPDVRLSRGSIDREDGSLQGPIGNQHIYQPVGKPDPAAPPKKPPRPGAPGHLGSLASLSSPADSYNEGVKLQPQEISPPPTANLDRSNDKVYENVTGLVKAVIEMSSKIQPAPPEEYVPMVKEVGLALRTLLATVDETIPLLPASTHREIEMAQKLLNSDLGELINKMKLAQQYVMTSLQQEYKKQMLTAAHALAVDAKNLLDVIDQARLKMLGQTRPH
# Torsin-1A (Homo sapiens), sequence (O14656 whole entry, looked up): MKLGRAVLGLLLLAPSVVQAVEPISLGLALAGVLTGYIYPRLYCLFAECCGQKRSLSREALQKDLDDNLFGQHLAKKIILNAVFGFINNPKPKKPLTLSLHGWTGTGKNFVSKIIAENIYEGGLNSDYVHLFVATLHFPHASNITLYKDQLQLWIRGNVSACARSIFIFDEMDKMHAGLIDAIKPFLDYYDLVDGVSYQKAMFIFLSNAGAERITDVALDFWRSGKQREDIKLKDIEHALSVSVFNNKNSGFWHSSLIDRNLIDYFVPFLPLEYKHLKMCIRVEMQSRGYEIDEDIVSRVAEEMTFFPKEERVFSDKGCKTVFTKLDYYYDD
# Fibroblast growth factor 2 (Homo sapiens), sequence (P09038 whole entry, looked up): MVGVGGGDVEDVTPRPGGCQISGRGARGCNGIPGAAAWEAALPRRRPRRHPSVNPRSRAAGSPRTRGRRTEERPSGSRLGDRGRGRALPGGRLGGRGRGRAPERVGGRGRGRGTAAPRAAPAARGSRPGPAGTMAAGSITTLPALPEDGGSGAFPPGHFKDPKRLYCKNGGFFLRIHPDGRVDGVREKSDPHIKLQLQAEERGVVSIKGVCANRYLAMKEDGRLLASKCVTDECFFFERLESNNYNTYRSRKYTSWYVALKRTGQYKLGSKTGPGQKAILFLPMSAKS
# Streptavidin (Streptomyces avidinii), sequence (P22629 whole entry, looked up): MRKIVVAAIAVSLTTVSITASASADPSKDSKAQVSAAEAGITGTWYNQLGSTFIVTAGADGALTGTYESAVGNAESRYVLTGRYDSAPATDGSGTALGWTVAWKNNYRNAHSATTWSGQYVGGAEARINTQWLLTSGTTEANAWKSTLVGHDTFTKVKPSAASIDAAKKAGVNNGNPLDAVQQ
SMILES,composite z-score [1],composite z-score [2],composite z-score [3],composite z-score [4],composite z-score [5],composite z-score [6],z-score [7],composite z-score (Lefty1),composite z-score [8],z-score [9],composite z-score [10],z-score [11],z-score [12],z-score [13],z-score [14],composite z-score [15],composite z-score [16],composite z-score (Torsin-1A (Homo sapiens) [17]),composite z-score (Torsin-1A (Homo sapiens) [18]),composite z-score [19]
COCCCNC(=O)[C@@H]1c2ccccc2C(=O)N(Cc2cc(C(F)(F)F)cc(C(F)(F)F)c2)[C@H]1c1ccc(CO)cc1,0.358,0.6,0.358,-0.788,0.144,0.188,0.983,0.174,-0.672,0.0036 (inactive),0.128,-0.334 (inactive),0.608 (inactive),0.288 (inactive),-0.613 (inactive),-0.587,0.502,0.47,0.7,0.395
CO[C@H]1O[C@H](CO)[C@@H](OC(=O)Nc2ccc(C(F)(F)F)cc2)[C@H](OC(=O)Nc2ccccc2-c2ccccc2)[C@H]1OC(=O)Nc1ccccc1-c1ccccc1,1.7,1.26,0.735,1.04,1.27,0.686,-0.132,0.617,0.662,-0.68 (inactive),0.856,-6.09 (inactive),0.435 (inactive),0.447 (inactive),-0.747 (inactive),0.967,0.0504,0.276,0.263,1.61
COCCOC(=O)N1C(=O)[C@@]2(c3cc(C#CC4=CCCCC4)ccc31)[C@H](c1ccc(OCCO)cc1)N1[C@H](c3ccccc3)[C@H](c3ccccc3)OC(=O)[C@H]1[C@@H]2C(=O)N1CCCCCCC1,1.11,0.929,0.267,0.818,1.41,1.42,-0.744,1.21,0.743,-2.78 (inactive),0.266,-4.59 (inactive),-1.17 (inactive),-0.698 (inactive),-1.13 (inactive),0.945,1.05,0.984,0.84,1.91
COCCOC(=O)N1C(=O)[C@@]2(c3cc(C#Cc4ccc(OC)cc4)ccc31)[C@H](c1ccc(OCCO)cc1)N1[C@H](c3ccccc3)[C@H](c3ccccc3)OC(=O)[C@H]1[C@@H]2C(=O)N1CCCCCCC1,-0.252,1.2,1.4,0.636,1.36,1.24,-0.625,1.36,1.01,-2.14 (inactive),0.713,-3.28 (inactive),-1.44 (inactive),0.891 (inactive),-0.498 (inactive),2.42,1.65,0.666,1.71,2.02
COC(=O)[C@@]1(Cc2ccc(OC)cc2)[C@@H]2[C@@H](CC(=O)[C@H]2CC(=O)C(=O)N2CCCC2)CN1C(=O)c1ccccc1,2.96,1.27,0.888,1,0.713,-0.256,0.483,-0.265,1.47,0.596 (inactive),2.07,-2.82 (inactive),-0.98 (inactive),0.779 (inactive),-0.013 (inactive),1.7,1.69,0.774,1.27,-0.566
NC(=O)[C@@]1(CCS(=O)(=O)c2ccccc2)COC(c2ccc(OCCCO)cc2)=N1,0.329,-0.201,-0.0683,0.294,0.112,-0.0653,-0.492,-0.643,1.05,-0.188 (inactive),0.375,-1.5 (inactive),1.59 (inactive),0.148 (inactive),-1.35 (inactive),0.447,-0.0044,-0.0756,0.324,-0.463
O=C1OCCC=C[C@H]2OC34C=CCN(CCN5CCOCC5)C(=O)[C@H]3N(CCCO)C(=O)[C@@H]4C12 (stereo not given in full),0.0466,-1.11,-0.251,-0.0881,-0.0312,-1.26,-0.962,-0.0933,-0.458,-0.552 (inactive),-0.543,-2.19 (inactive),-0.561 (inactive),-0.354 (inactive),1.74 (inactive),-0.613,-0.0066,-1.78,-1.33,0.243
CCOC(=O)C[C@H]1[C@H](OC(=O)c2ccc(-c3ccccc3)cc2)[C@@H](NC(=O)c2ccc3ccccc3c2)c2cc(OCCCO)ccc2N1C(=O)c1ccccc1,0.137,1.05,0.19,0.118,0.0533,0.831,0.257,0.669,0.3,0.61 (inactive),0.247,-0.433 (inactive),0.0625 (inactive),0.544 (inactive),1.09 (inactive),0.114,0.0497,0.742,0.988,0.27
C=CCC(OC(C)=O)[C@@H]1[C@@H](N(Cc2ccc(-c3cccc(C(F)(F)F)c3)o2)C(=O)Cc2ccc(F)cc2)c2cc(OCCCO)ccc2N1C(=O)c1ccc2ccccc2n1 (stereo not given in full),-0.255,-0.732,-0.153,-1.12,0.67,-0.0898,0.898,-0.286,-0.375,-0.1 (inactive),-0.123,-0.0676 (inactive),-0.147 (inactive),0.134 (inactive),1.5 (inactive),-0.127,-0.176,-0.187,-0.326,0.244
